MCF10A rereplic – A quantitative high throughput screen for small molecules that induce DNA re-replication in MCF 10a normal breast cells; MCF 10A DNA re-replication, Hoechst nuclear intensity, 48 h; Potency, µM (doses to about 46.1 µM), without a hit: at the highest dose activity, positive = re-replication, actives largely listed as activators; actives 2.9% (n = 350,000); note: potency is the fitted concentration of half-maximal effect; % of control where 0% means no effect; nearly all actives have a fitted effect of over 50% in size
KB-V1 MDR tox – qHTS assay for MDR1-selective chemotherapeutics: Primary screen using the drug-selected MDR subline cells KB-V1; Potency, µM (highest dose often 46.1 µM), actives largely listed as cytotoxic; actives 3.4% (n = 400,000); AID 1347076, 2019; KB-V1 MDR cells viability, CellTiter-Glo, 72 h; note: potency is the fitted concentration of half-maximal effect; % is set by controls: 0 for no effect and ±100 for the full control effect; nearly all actives have a fitted effect of over 60% in size
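qHTS viability screen in drug-selected KB-V1 MDR cells: 72 h compound treatment at 37 degrees C, ATP luminescence end point.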
D3 antag – qHTS of D3 Dopamine Receptor Antagonist: qHTS; AID 652054, 2013; D(3) dopamine receptor (Homo sapiens), P35462; actives 2.5% (n = 360,000); D3R cells, DiscoveRx beta-arrestin luminescence, antagonist mode; active compounds read low; max response, negative = inhibition, %; in the data active = max response below about -50%; inconclusive = no clear call, values can overlap the other calls; note: % is set by controls: 0 for no effect and ±100 for the full control effect
Target sequence (P35462 whole entry, looked up): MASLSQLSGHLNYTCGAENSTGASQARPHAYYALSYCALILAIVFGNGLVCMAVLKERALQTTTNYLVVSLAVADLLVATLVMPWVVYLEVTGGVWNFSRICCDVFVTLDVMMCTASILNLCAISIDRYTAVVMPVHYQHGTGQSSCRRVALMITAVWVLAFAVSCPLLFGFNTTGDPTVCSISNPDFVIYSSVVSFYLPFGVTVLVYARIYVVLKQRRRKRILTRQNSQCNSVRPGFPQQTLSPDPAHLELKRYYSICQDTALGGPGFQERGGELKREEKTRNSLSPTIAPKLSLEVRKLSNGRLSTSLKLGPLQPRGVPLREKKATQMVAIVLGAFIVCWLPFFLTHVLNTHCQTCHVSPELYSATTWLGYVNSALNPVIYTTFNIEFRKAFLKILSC
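Cells plated overnight at 1500 cells/well, then exposed to library compounds with dopamine controls for 90 minutes at 37 degrees C. DiscoveRx reagent added for 30–60 minutes at room temperature; luminescence read, quantitative HTS format.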
DRD3 agonist – qHTS of D3 Dopamine Receptor Agonist: qHTS; AID 652048, 2013; D(3) dopamine receptor (Homo sapiens), P35462; max activation, %; D3R DiscoveRx beta-arrestin cells, luminescence, 90 min; actives 0.58% (n = 410,000); in the data active = max activation above about 30%; note: 0% is about no effect
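Cells at 1500/well, incubated overnight, then treated with pinned compounds (dopamine as control) for 90 min at 37 degrees C. DiscoveRx reagent added for 30 - 60 minutes at room temperature; luminescence read.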
SW480 rerep – A quantitative high throughput screen for small molecules that induce DNA re-replication in SW480 colon adenocarcinoma cells; SW480 DNA re-replication, Hoechst DNA content imaging, 48 h; Potency, µM (top dose mostly 46.1 µM), without a hit: at the top dose re-replication activation, usual class: activators; actives 1.8% (n = 340,000); AID 624297, 2012; note: potency is the fitted concentration of half-maximal effect; % of control where 0% means no effect; nearly all actives have a fitted effect of over 55% in size
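Image-based read-out: total Hoechst fluorescence of nuclei (405 nm excitation, 500-530 nm emission), with hits raising the fraction of high-intensity nuclei. SW480 colon cells incubated 48 hr with compounds at 37 C.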
KB-3-1 tox – qHTS assay for MDR1-selective chemotherapeutics: Primary screen using the parental adenocarcinoma cell KB-3-1 | Potency, µM (doses to about 46.1 µM), most hits filed as cytotoxic | actives 1.4% (n = 400,000) | KB-3-1 viability, CellTiter-Glo ATP luminescence, 72 h; note: potency is the fitted concentration of half-maximal effect; % is set by controls: 0 for no effect and ±100 for the full control effect; nearly all actives have a fitted effect of over 60% in size
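Here the drug-naive KB-3-1 line serves as comparator for MDR sub-line selectivity; cells received compound titrations, 72 h at 37 °C, then CellTiter-Glo readout.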
An asterisk follows results filed as active; i = inactive; ? = inconclusive; nt = no result given; ! = not active in a repeat; [ ] = remark or other dose. Shown are actives, neighbours in structure and some others; about 8.9% of the full set was active somewhere. Unless noted, calls come from the whole dose curve; as a rule, active = well fitted curve in the direction sought with a large enough effect; inconclusive = small, poorly fitted or top-dose-only effect, or another doubt; inactive = no such curve, though single readings can be large; an effect the other way counts as inactive or inconclusive.

SMILES	MCF10A rereplic	KB-V1 MDR tox	D3 antag	DRD3 agonist	SW480 rerep	KB-3-1 tox
O=C(c1ccc2ncsc2c1)N1CCN(c2nc3ccccc3s2)CC1	-15%	7.3µM*	19	2	-9%	?
OCCCCNCc1ccc(OCc2ccc(Cl)cc2Cl)cc1	10%	i	-26	-6	3%	i
COc1ccc(C(=O)Nc2cccc(C(=O)NCc3ccccc3)c2)cc1	13%	?	-1	-9	9%	i
O=C(N/N=C/c1cc([N+](=O)[O-])ccc1O)Nc1ccccc1	?	i	-75*	-17	?	?
CC(C)Oc1ccc(CNC(=O)c2cccc(NC(=O)c3nsc4ccccc34)c2)cc1	nt	i	nt	6	nt	i
CC1=NN(C(N)=S)C(=O)C1N=Nc1ccccc1 (centres undefined)	3%	i	-7	1	-2%	i
CCN(CC)S(=O)(=O)c1ccc(NC(=O)NCc2noc3ccc(C)cc23)cc1	nt	i	nt	-4	nt	?
CNCCCC1Sc2ccccc2Oc2ccccc21 (centres undefined)	20%	?	-74*	2	?	?
COc1cc(C2=NOC(C(=O)N3CCCc4ccccc43)C2)cc(OC)c1OC (centres undefined)	-2%	i	-10	-25	-1%	i
Cc1ccc2cc(CN(CC3CCCO3)C(=O)NC3CCCCC3)c(=O)[nH]c2c1C (centres undefined)	?	?	16	0	12%	i
CCC(=O)N1CCc2cc(CNC(=O)c3ccc(F)cc3)ccc21	nt	nt	nt	-13	nt	nt
CCc1cccc(NC(=O)c2ccc(Cn3nc(C)cc3C)o2)c1	7%	15µM*	1	3	-81%	i
CCOCCCNC(=O)C1CCN(c2cc(C)nc3c(-c4ccc(Cl)cc4)c(C)nn23)CC1	nt	?	nt	10	nt	i
Cc1cc(C(=O)N/N=C/c2cc([N+](=O)[O-])ccc2O)c2ccccc2n1	13%	?	-65*	-10	16µM*	i
COCC(=O)OCC(=O)c1cc(C)n(-c2ccc(Br)cc2)c1C	-4%	i	-3	6	-24%	i
CCOC(=O)C1=C(O)C(=O)NC(c2ccccc2)=C(OCC)C1	-3%	i	-25	-6	?	?
O=C(CCN1C(=O)/C(=C\c2ccccc2)SC1=S)NCCCN1CCOCC1	?	?	3	-3	-2%	i
CCN(c1ccccc1)S(=O)(=O)c1ccc(NC(=O)c2nc(S(C)(=O)=O)ncc2Cl)cc1	?	?	-93*	-25	5.2µM*	5.2µM*
O=C(N/N=C/c1cccnc1)c1cc(-c2ccccc2)nc2ccccc12	15%	i	2	-14	-2%	i
CCOc1cccc(C(=O)Nc2ccc(N3CCCC3)cc2)c1	6%	i	-14	-15	?	?
COc1ccc(NC(=S)N(CCC(C)C)C2CCN(C(C)C)CC2)cc1	-9%	i	-54*	-16	-5%	i
Cc1ccc(S(=O)(=O)Nc2ccc(-c3cn4ccc(C)cc4n3)cc2)cc1	21µM*	i	6	5	0.73µM*	i
O=C(Nc1ccc(Br)cc1Cl)c1cnn2c1NC(=C1CC1)C=C2C(F)F	nt	i	nt	nt	nt	i
O=C1O[C@@H](c2ccccc2)C[C@@H](O)[C@H](O)CCCCc2ccccc21	nt	i	0	-14	nt	i
Cc1nc(N2CCN(c3ccccn3)CC2)c2c(C)c(C(=O)Nc3ccc(F)cc3Cl)sc2n1	16µM*	?	24	1	?	?
SMILES	MCF10A rereplic	KB-V1 MDR tox	D3 antag	DRD3 agonist	SW480 rerep	KB-3-1 tox
Cc1cccc(C(=O)NCC(=O)OCc2cc(=O)n3nc(C4CCCCC4)sc3n2)c1	nt	i	nt	7	nt	?
CCOC(=O)c1cc(C#N)c(Oc2ccccc2)nc1-c1ccccc1	20%	?	2	-4	-1%	i
COc1cnc(-c2ccccn2)nc1N(C)C	13%	21µM*	?	-32	18µM*	?
C/C(CC(=O)Nc1cc(C)ccn1)=N\NC(=O)c1cccc(C)c1O	?	?	15	28	12µM*	?
CCCCCCCCCCCCCCCCN	3%	nt	nt	9	-3%	nt
CC1=CC(C)(C)n2c(O)c(N=NC(N)=S)c3cc(C)cc1c32	?	i	-8	0	16µM*	i
COc1nc(-c2ccccc2)nc(-c2ccccc2)c1C	23µM*	i	4	-5	6%	i
C(=C\c1ccccc1)/CN1CCN(C(c2ccccc2)c2ccccc2)CC1	?	i	-63*	nt	0%	i
O=C(c1cccs1)c1coc2ccc(O)c(CN3CCOCC3)c12	5%	2.9µM*	-2	1	7%	i
Oc1ccc(Cl)cc1/C=C/c1ccc2cccc(O)c2n1	?	i	?	1	21µM*	?
COC(=O)C1=CN(c2ccc(C(C)(C)C)cc2)C(N)=C(C#N)C1c1ccc(OC)cc1 (centres undefined)	nt	?	-5	3	nt	i
CC(=O)NCCOc1ccc(C(=O)O)cc1	-2%	i	-55*	9	-5%	i
COc1cc2sc3cc(NCc4ccc5c(c4)OCO5)ccc3c(=O)c2cc1OC	22%	i	66	41*	?	i
CCOC(=O)c1c(NC(=O)CSc2nnc(C)s2)sc2c1CCC(C)C2 (centres undefined)	?	10µM*	13	2	1%	i
O=C1C=C(NCc2ccccc2)c2ccccc2C1=O	?	?	-71*	-14	18µM*	?
CCOC(=O)C1=C(C)N=c2s/c(=C\c3ccc(OCC(=O)O)cc3)c(=O)n2C1c1ccc(Cl)cc1 (centres undefined)	18µM*	i	19	5	-56%[1.84 µM]	i
CCOc1cc(CNC(=O)NC2COc3ccccc3C2)cc(OCC)c1OCC (centres undefined)	nt	i	nt	-11	nt	i
COC(=O)c1cnn2c(C(F)(F)F)cc(-c3ccc(F)cc3)nc12	?	?	39	4	-6%	i
COCCOCC(O)CN1CCN(c2ccc(C)cc2)CC1 (centres undefined)	-8%	i	-62*	-14	-9%	i
Cc1ccc(-n2nnnc2CNC(=O)c2cc(C(F)(F)F)cc(C(F)(F)F)c2)cc1C	nt	nt	nt	-5	nt	nt
